High-throughput results deposited in PubChem BioAssay by National Center for Advancing Translational Sciences (NCATS).
This is a sample that favours compounds with a hit; in the whole collection about 8.5% have one here.
JMJD2E inh = blocks human JMJD2E demethylase activity; B2RXH2; JMJD2E catalytic domain, FDH-coupled NADH fluorescence (FDH is formaldehyde dehydrogenase); Potency, µM (highest dose often 57.1 µM), actives largely listed as inhibitors; actives 1.6% (n = 230,000); AID 2147; active = well fitted inhibition curve with a large enough effect, not every such curve was filed as active; inconclusive = small, poorly fitted or top-dose-only effect, or another doubt; inactive = no such curve, though single readings can be large or run the other way; note: nearly all actives have a fitted effect of over 50% in size
Target sequence (B2RXH2 1-337 limits assumed): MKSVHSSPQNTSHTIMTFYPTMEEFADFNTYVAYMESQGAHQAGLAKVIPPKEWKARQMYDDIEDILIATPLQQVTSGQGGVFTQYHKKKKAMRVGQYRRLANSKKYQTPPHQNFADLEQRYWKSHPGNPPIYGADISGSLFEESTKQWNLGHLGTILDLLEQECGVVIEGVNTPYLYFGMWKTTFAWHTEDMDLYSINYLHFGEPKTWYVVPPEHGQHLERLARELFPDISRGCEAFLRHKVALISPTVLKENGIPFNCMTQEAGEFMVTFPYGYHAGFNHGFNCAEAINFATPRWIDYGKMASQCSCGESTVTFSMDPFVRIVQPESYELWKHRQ
Sfp inh = inhibitors of Bacillus subtilis Sfp phosphopantetheinyl transferase | Q9F4F7 | Biochemical Sfp PPTase activity, qHTS | Potency, µM, most hits filed as inhibitors | actives 3.5% (n = 310,000);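 note: the enzyme is Sfp with the accession as filed and its product quenches rhodamine fluorescence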
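Sfp 15 nM + cpd, 15 min RT; start w/ rhodamine-CoA 5 uM, BHQ-2-YbbR 12.5 uM (final); 50 mM Hepes pH 7.6, 10 mM MgCl2, 0.01% NP-40, 0.01% BSA; read 525/598 nm at 0 and 30 min.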
Coupling enz = inhibits coupling enzyme system, counter-screen for aldolase hits; coupling enzyme system counterscreen, AmpLite Red fluorescence; activity change, negative = inhibition, % at 58.2 µM, hits read low; actives 0.67% (n = 290,000); in the data active = activity change below about -30%
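Coupling enzymes only (glyceraldehyde-3-phosphate) + compound, at 57.5 uM final, 10 min RT; add substrate/coupling/AmpLite Red mix, 20 min RT; fluorescence ex 525/em 598 nm. Actives flag coupling-system interference.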
GoLoco inh red = blocks human Gai1 binding to RGS12 GoLoco peptide, red readout; P63096; Gai1:RGS12 GoLoco peptide FP, rhodamine, 10 min; Potency, µM (top dose mostly 61.6 µM), usual class: inhibitors; actives 0.44% (n = 230,000); AID 880; active = well fitted inhibition curve with a large enough effect, not every such curve was filed as active; inactive = no such curve, though single readings can be large or run the other way; note: nearly all actives have a fitted effect of over 30% in size
ALDH1A1 inh = blocks purified human ALDH1A1 activity. actives 7.3% (n = 220,000). Potency, µM (doses to about 75.3 µM), most hits filed as inhibitors. P00352. AID 1030. Purified ALDH1A1, NADH fluorescence, propionaldehyde substrate; active = well fitted inhibition curve with a large enough effect, not every such curve was filed as active; inconclusive = small, poorly fitted or top-dose-only effect, or another doubt; inactive = no such curve, though single readings can be large or run the other way
NPSR antag = neuropeptide S receptor (human) antagonism, cAMP; Potency, µM (doses to about 38.3 µM), hits mostly inhibitors; actives 1% (n = 220,000); CHO-NPSR cells, cAMP TR-FRET, antagonist mode; note: nearly all actives have a fitted effect of over 50% in size
Target sequence (Q6W5P4 whole entry, looked up): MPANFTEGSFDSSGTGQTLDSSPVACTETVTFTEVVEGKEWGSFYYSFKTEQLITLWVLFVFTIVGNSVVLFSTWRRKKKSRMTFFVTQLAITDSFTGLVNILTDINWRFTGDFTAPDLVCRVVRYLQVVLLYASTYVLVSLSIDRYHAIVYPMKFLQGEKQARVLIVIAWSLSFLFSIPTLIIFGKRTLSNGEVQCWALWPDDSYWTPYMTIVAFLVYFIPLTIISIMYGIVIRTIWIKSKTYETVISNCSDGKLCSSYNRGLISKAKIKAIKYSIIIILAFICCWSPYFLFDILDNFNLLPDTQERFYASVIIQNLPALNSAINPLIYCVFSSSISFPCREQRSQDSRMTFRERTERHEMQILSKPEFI
Large screens that a line does not name were inactive; ! = not confirmed by another sample. Unless noted, calls come from the whole dose curve; as a rule, active = well fitted curve in the direction sought with a large enough effect; inconclusive = small, poorly fitted or top-dose-only effect, or another doubt; inactive = no such curve, though single readings can be large; an effect the other way counts as inactive or inconclusive.

COc1cc(OC)cc(-c2nc3ccccc3c(=O)n2OC(=O)c2ccccc2C)c1	NPSR antag inconclusive
O=C(O)CNS(=O)(=O)c1ccc2c(c1)Cc1cc(S(=O)(=O)NCC(=O)O)ccc1-2	none (no result: JMJD2E inh, GoLoco inh red, ALDH1A1 inh, NPSR antag)
Cc1ccc2c(c1)sc(C)[n+]2CCCS(=O)(=O)[O-]	Sfp inh 1µM, ALDH1A1 inh inconclusive
CC(Sc1nnc(-c2ccccc2)c(-c2ccccc2)n1)C(=O)N1CCc2ccccc21 (configuration not stated)	ALDH1A1 inh 7.1µM, NPSR antag inconclusive (no result: GoLoco inh red)
CCCCNc1nc(C)nc2c1nc(-c1ccccc1)n2CCN1CCCCC1	JMJD2E inh inconclusive, ALDH1A1 inh inconclusive (no result: NPSR antag)
O=C(NCCc1ccccc1)c1ccc(Cl)cc1[N+](=O)[O-]	none (no result: JMJD2E inh, GoLoco inh red, ALDH1A1 inh, NPSR antag)
CC(=O)N1CCN(c2ccc(NC(=S)NC(=O)COc3ccc(C(C)(C)C)cc3)cc2)CC1	Sfp inh inconclusive, ALDH1A1 inh 18.9µM
CCN(CC)S(=O)(=O)c1ccc(N2CCOCC2)c(NC(=O)CCOc2ccccc2)c1	none (no result: ALDH1A1 inh)
CC1CCN(C(=O)CSc2nc3ccccc3c(=O)n2Cc2ccc3c(c2)OCO3)CC1	ALDH1A1 inh inconclusive, NPSR antag inconclusive
COC(CNC(=O)C(=O)Nc1cc2c3c(c1)CCN3C(=O)CC2)OC	none (no result: JMJD2E inh, GoLoco inh red, ALDH1A1 inh, NPSR antag)
CCCCCc1nc2sc3c(c2c(=O)n1NC(=O)c1ccc([N+](=O)[O-])cc1)CC(C)(C)OC3	ALDH1A1 inh 8.9µM
CC(C)(C)C(=O)NC(=S)Nc1cc(C(F)(F)F)ccc1N1CCOCC1	ALDH1A1 inh 19µM, NPSR antag inconclusive
COc1cccc2c1C(=O)c1c(O)c3c(c(O)c1C2=O)C[C@@](O)(C(=O)CO)C[C@@H]3O[C@H]1C[C@H](N)[C@H](O)[C@H](C)O1	JMJD2E inh inconclusive, Sfp inh inconclusive, Coupling enz -40, GoLoco inh red 2.8µM, ALDH1A1 inh inconclusive, NPSR antag inconclusive
CC1=C(/C=C/C(C)=C/C=C/C(C)=C/CO)C(C)(C)CCC1	Sfp inh inconclusive, ALDH1A1 inh 25µM! (no result: NPSR antag)
Cc1ccc(O)c(C(=O)c2cnc3c(c2)CN(C)C(=O)N3)c1	ALDH1A1 inh 25.1µM
Cc1cc(-c2nsc(=O)o2)c(S(C)(=O)=O)s1	ALDH1A1 inh 2.8µM
CCOC(=O)c1c(C)[nH]c(C(=O)COC(=O)CNC(=O)c2ccc(Cl)cc2Cl)c1C	none
O=C(NC(=S)NNS(=O)(=O)c1ccc(Cl)cc1)c1cccnc1	ALDH1A1 inh 7.94µM
COc1ccc(OC)c(N(CC(=O)N2CCOCC2)S(C)(=O)=O)c1	none (no result: JMJD2E inh, GoLoco inh red, ALDH1A1 inh, NPSR antag)
Cc1cc(C)cc(-n2cccc2/C=C2/C(=N)N3C(=NC2=O)SN=C3S(C)(=O)=O)c1	Sfp inh inconclusive, ALDH1A1 inh 5.01µM
COc1ccc(Nc2nc(-c3c(C)nc4ncccn34)cs2)cc1	Sfp inh 18µM, ALDH1A1 inh inconclusive
COc1ccc(C2/C(=C(/O)c3ccc(C)cc3)C(=O)C(=O)N2C)cc1 (configuration not stated)	none
S=c1nc[nH]c2c1[nH]c1ccccc12	JMJD2E inh inconclusive, ALDH1A1 inh 14µM, NPSR antag inconclusive
CC(=O)OC1OCCOC1NC(=S)NCc1ccco1 (configuration not stated)	Sfp inh 22µM
OCCC1CN(Cc2nc3ccc(F)cc3[nH]2)CCN1C1CCCC1 (configuration not stated)	none (no result: ALDH1A1 inh)
CCCNS(=O)(=O)c1ccc(CCC(=O)NCc2ccco2)cc1	Sfp inh inconclusive, ALDH1A1 inh 2.2µM
COc1ccccc1/C=C1\SC(=S)N(N2C(=O)CCCC2=O)C1=O	ALDH1A1 inh 25µM
C=CCNC(=S)N/N=C(\C)c1ccccn1	JMJD2E inh 8.9µM, Sfp inh 79µM, ALDH1A1 inh inconclusive
COC(=O)C1C(=O)C2=C(CC1C)NC(C)=C(C(=O)OC1CCCCC1)C2c1ccc(N(C)C)cc1 (configuration not stated)	ALDH1A1 inh 8.91µM
COCCCNC(=S)NNC(=S)Nc1ccc(F)cc1F	Sfp inh 79µM, ALDH1A1 inh 7.9µM
S=c1[nH]ncn1NCc1ccc(Cl)cc1Cl	ALDH1A1 inh 1.4µM
CCOc1cc(C2C3=C(CC(C)(C)CC3=O)OC3=C2C(=O)CC(C)(C)C3)cc([N+](=O)[O-])c1O	none
C=CC#CC1(O)CC(C)[N+](C)(C)CC1C (configuration not stated)	Sfp inh 39.8µM
CC(C)CN(CC(C)C)C(=O)Nc1cccc([N+](=O)[O-])c1	none
CC1=NN(c2ccccc2)C(=O)/C1=C\C=C\c1ccccc1	ALDH1A1 inh inconclusive
COc1cc(C)c(S(=O)(=O)N2CCOCC2)cc1C	none
CCN(CC)c1ccc(/C=N/NC(=O)c2cccc(S(=O)(=O)Nc3ccccc3OC)c2)c(O)c1	JMJD2E inh inconclusive
CCCC(=O)NC(c1ccc(OC)cc1)c1ccc2cccnc2c1O (configuration not stated)	JMJD2E inh 22µM
Cc1ccc(NC(=S)/C(=C(\[O-])c2ccc(C)c([N+](=O)[O-])c2)[n+]2ccccc2)cc1C	ALDH1A1 inh inconclusive
COc1ccc(-n2c(=O)c(-c3cccs3)nc3cnc(N(C)C)nc32)cc1	ALDH1A1 inh inconclusive (no result: JMJD2E inh, NPSR antag)
COc1cc2c(cc1NC(=O)COc1ccccc1OC)oc1ccccc12	ALDH1A1 inh inconclusive, NPSR antag inconclusive
Cc1cc(C)c2c(CC(=O)NC(C)C)coc2c1	none
O=C(O)COc1ccc2ccccc2c1	none (no result: JMJD2E inh, GoLoco inh red, ALDH1A1 inh, NPSR antag)
COc1ccc(C2N(c3ccc(OC)cc3)C(=O)C3CCCN32)cc1 (configuration not stated)	ALDH1A1 inh inconclusive
CC(NC(=O)CCSCc1ccccc1F)c1ccccc1 (configuration not stated)	none (no result: JMJD2E inh, GoLoco inh red, ALDH1A1 inh, NPSR antag)
CCOC(=O)c1c(CN(C)C)n(C)c2c(O)c(N=NC(N)=O)c3ccc(Br)cc3c12	Coupling enz -31 (no result: JMJD2E inh, GoLoco inh red, ALDH1A1 inh, NPSR antag)
COc1ccc(C=O)cc1COc1ccc(F)cc1F	ALDH1A1 inh 8.91µM
COc1cc2ncnc(Nc3cccc(Br)c3)c2cc1OC	JMJD2E inh inconclusive (no result: NPSR antag)
CCCCC1=CC2=CC(=O)C(C)(OC(=O)CCC(=O)OC)C(=O)C2=CO1 (configuration not stated)	none (no result: NPSR antag)
Cc1cc(C)nc(NS(=O)(=O)c2ccc(NC(=S)NC(=O)c3cccnc3)cc2)n1	Sfp inh 39.8µM
Cc1ccc(CCNC(=O)C23C[C@H]4C[C@@H](C2)CC(n2nnc(C)n2)(C4)C3)cc1	none
N#Cc1cn(-c2ccccc2)nc1-c1ccc2c(c1)OCCO2	JMJD2E inh inconclusive, NPSR antag inconclusive
N#CC1=C(N)Oc2c(oc(CO)cc2=O)C1c1ccccc1[N+](=O)[O-] (configuration not stated)	none (no result: ALDH1A1 inh)
O=C1CCCC2=C1C(c1ccc(O)c(O)c1)Nc1ccc3ncccc3c12 (configuration not stated)	JMJD2E inh 25.1µM, Sfp inh inconclusive
CC(C)C1Cc2c(C#N)c(N)sc(=S)c2CO1 (configuration not stated)	Sfp inh 28µM, ALDH1A1 inh inconclusive, NPSR antag inconclusive
CC(=O)N(Cc1cc(=O)[nH]c2ccccc12)c1cccc(C)c1	JMJD2E inh inconclusive, Sfp inh 44.7µM, ALDH1A1 inh 20µM
Cc1ccc(Nc2nc(CSc3nnc(-c4ccccc4)n3C)cs2)cc1	none
O=C(O)c1ccc(-n2c(-c3cc(C4CC4)[nH]n3)n[nH]c2=S)cc1	Sfp inh 56.2µM (no result: ALDH1A1 inh)
CC(C)(C)N1C(=O)[C@H]2[C@@H](c3ccc(Br)cc3)N3C(=O)N(c4ccccc4)C(=O)[C@@]3(C)[C@H]2C1=O	none (no result: JMJD2E inh, GoLoco inh red, ALDH1A1 inh, NPSR antag)
O=C(Oc1ccccc1/C=C\C(=O)c1cc2ccccc2o1)c1cccc(F)c1	Sfp inh inconclusive, ALDH1A1 inh 8.9µM
